Consider 11 molecules from PubChem BioAssay (NCI).

This is part of a sample that, as a whole, favours compounds with a hit. Of some 83,000 tested, about 20% had one in any assay.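 For each line, cells grew in 96-well plates with the test compound present at a single concentration for 48 hours.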 Values without a mark were called inactive. Calls of active or inactive are those of the source. How the source made its calls: active means growth percent below 10; inactive means the rest.

What all share (assay): NCI-60 one-dose screen, 48 h (100 = growth as untreated, 0 = no growth, -100 = all killed)
Holding throughout (conditions): 10 µM unless noted

Assay [1] has as its system RPMI-8226 leukemia.
Assay [2] concerns OVCAR-8 ovarian.
Assay [3] relates to OVCAR-5 ovarian.
Assay [4] deals with OVCAR-4 ovarian.
Assay [5] concerns SK-OV-3 ovarian.
For assay [6], the system named is IGROV1 ovarian.
Assay [7] relates to OVCAR-3 ovarian.
In assay [8] the test system is HS 578T breast.
Assay [9] has as its system NCI/ADR-RES ovarian.
Assay [10] concerns T-47D breast.

`CCOCc1cc(C(C)(C)C)ccc1O`: the growth in [1] is 106%; in assay [2] it was 95.4%; in assay [3], 105%; in [4], 103%; in [5], 97.8%; in assay [6], 107%. The growth was 115% in [7], 99.2% in [8], 103% in assay [9] and 98.6% in assay [10].
Consider `CCOC(=O)c1sc(/N=C2\NC(=O)/C(=C/c3ccc(N4CCN(C)CC4)cc3)S2)nc1C`, for which the growth in assay [1] was 87.5%; in assay [2] it was 110%; in [3], 110%; in [4], 103%; in assay [5], 102%; in assay [6] it was 99.5%. Besides, the growth in assay [7] is 96.3%; in assay [8] it was 107%; in assay [9], 98.1%; in assay [10], 95.5%.
In the case of `CC(C)(C)CC(C)(C)Cc1ccc(OCCOCC[N+](C)(C)Cc2ccccc2)cc1`, the growth in assay [1] is -53.4% (active); in [2] it was 22.8%; in assay [3], 74%; in assay [4], 7.03% (active); in assay [5] it was 46.9%; in [6], -16.7% (active). The growth in assay [7] was 0.137% (active); in assay [8], 26.3%; in assay [9], 99.9%; in assay [10] it was 0.793% (active).
`COc1ccc(C2CC(c3ccc(OC)cc3O)=NN2c2ccc(S(N)(=O)=O)cc2)cc1` (stereo not given): the growth in assay [1] is -32.6% (active); in assay [2] it was 43%; in assay [3], 83.7%; in assay [4] it was 42.3%; in assay [5] it was 69.2%; in [6], 13.2%. Moreover, the growth in assay [7] was 47.7%; in [8], 78.1%; in assay [9], 54%; in assay [10] it was 24.5%.
With `N#Cc1ccc(C2C3=C(CCCC3=O)OC3=C2C(=O)c2ccccc2C3=O)cc1` (stereo not given), the growth in [1] was 54.7%; in assay [2], 1.88% (active); in assay [3], 126%; in [4], -2.83% (active); in assay [5] it was 97.7%; in [6], 40%. The growth is -1.75% (active) in [7], 90.8% in assay [8], 6.19% (active) in [9] and 3.02% (active) in assay [10].
`C=C1C(=O)O[C@H]2[C@H]1CC/C(COC(=O)c1cccnc1)=C\CC[C@@]1(C)O[C@@H]21`: the growth was 28.5% in assay [1]; 86.4% in assay [2]; 73.8% in assay [3]; 70% in assay [4]; 86.1% in assay [5]; 64.8% in assay [6]. The growth was 26.4% in [7], 89.9% in assay [8], 93.5% in assay [9] and 55.7% in assay [10].
As for `COc1ccc2[nH]c(=O)c(/C=C/C(=O)c3ccccc3OC)cc2c1`, the growth was 5.61% (active) in [1]; 1.18% (active) in [2]; 12.1% in assay [3]; 50.8% in [4]; 6.12% (active) in assay [5]; 14.5% in assay [6]. Besides, the growth was 8.25% (active) in assay [7], 8.33% (active) in assay [8], 10.4% in [9] and -2.02% (active) in [10].
Take `O=c1[nH]nc(-c2ccc(Br)cc2)c2sc(NC(=S)Nc3ccc(Cl)cc3)nc12`: the growth in assay [1] was 101%; in assay [2] it was 95.4%; in assay [3] it was 97.3%; in assay [4], 91.5%; in assay [5], 96.9%; in [6], 81.1%. Besides, the growth was 104% in assay [7], -1.82% (active) in assay [8], 80% in assay [9] and 85.9% in assay [10].
Consider `Cc1ccc(CS/C(=C\c2ccc([N+](=O)[O-])cc2)C(=O)c2ccc(F)cc2)cc1`, for which the growth in [1] was -18.3% (active); in [2] it was 57.1%; in assay [3], 97.7%; in assay [4] it was 60.6%; in assay [5], 79.2%; in [6], 58.5%. Moreover, the growth in [7] was 60.1%; in assay [8], 8.91% (active); in assay [9] it was 49.6%; in [10], 49.6%.
Turning to `C=C(C)[C@@H]1CC[C@]2(C(=O)O)CC[C@]3(C)[C@H](CC[C@@H]4[C@@]5(C)C[C@@H](CC#Cc6ccc(Cl)cc6)C(=O)C(C)(C)[C@@H]5CC[C@]43C)[C@@H]12`, the growth in assay [1] is 22.5%; in [2], 48.1%; in assay [3], 70.9%; in assay [4], 29.1%; in assay [5], 61.5%; in assay [6], 70.1%. Also, the growth in assay [7] is 46.6%; in assay [8], 55.3%; in assay [9], 71.7%; in assay [10] it was 39.4%.
Take `Cc1[nH]c(N=Nc2ccccc2)nc1N=Nc1ccccc1`: the growth in assay [1] is -2.66% (active); in assay [2], 14.7%; in assay [3], 18.8%; in [4], 30.3%; in assay [5], 39%; in assay [6], -22.8% (active). For the same molecule, the growth in assay [7] was 33.2%; in assay [8] it was 61.5%; in assay [9], 0.979% (active); in assay [10] it was 30.5%.
